From PubChem
An excerpt weighted towards active compounds, which were near 7.5% of everything screened.
SMN2 splice up = qHTS Assay for Enhancers of SMN2 Splice Variant Expression; HEK293 SMN2-luciferase splicing reporter, luminescence, 30-36 h; Potency, µM (doses to about 46.1 µM), without a hit: top-dose activity change, positive = activation, usual class: activators; hit rate 2.8% among 210,000; further: % of control where 0% means no effect; nearly all actives have a fitted effect of over 55% in size
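HEK293 cells carry an SMN2 minigene-luciferase reporter in which exon 7 inclusion puts luciferase in frame. Cells were seeded at 2000 cells/well, attached for 10-12 hours, then exposed to compounds for 30-36 hours at 37C before ONE-Glo luminescence.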
NPC1 prom act = qHTS Assay for NPC1 Promoter Activators. Huh7 NPC1 promoter luciferase reporter, 24 h. Potency, µM (series often up to 9.22 µM), for the others: top-dose activation, hits mostly activators. hit rate 2.4% among 320,000. AID 485313, 2010; further: % of control where 0% means no effect; nearly all actives have a fitted effect of over 60% in size
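Luminescence from an NPC1 promoter-driven luciferase reporter in stably transfected Huh7 cells was measured after 24 h compound treatment at 37 °C, followed by 10 min ambient incubation with luciferase detection reagent.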
Rab9 prom act = qHTS Assay for Rab9 Promoter Activators; Huh7 Rab9 promoter-luciferase reporter, luminescence, 24 h; Potency, µM (series often up to 9.22 µM), for inactives: at the highest dose activation, negative = inhibition, hits mostly activators; hit rate 2.8% among 320,000; further: % of control where 0% means no effect; nearly all actives have a fitted effect of over 60% in size
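Steps: seed 1500 Huh7 Rab9-luc cells per well, rest 2 h at 37 °C; add compound in DMSO; incubate 24 h; add luciferase reagent, 10 min ambient; read luminescence.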
ELG1 genotoxic = qHTS screen for small molecules that induce genotoxicity in human embryonic kidney (HEK293T) cells expressing luciferase-tagged ELG1. hit rate 1.3% among 330,000. Potency, µM (titrated, usually from 46 µM), for the others: at the top dose activity change, positive = activation, hits mostly activators. HEK293T ELG1-luciferase reporter, luminescence, 16 h; further: % of control where 0% means no effect; nearly all actives have a fitted effect of over 60% in size
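HEK293T cells expressing luciferase-tagged ELG1 were treated with compound or DMSO for 16 hr at 37°C. Luciferase activity was then read after 30 min with ONE-Glo at room temperature; rising signal flags genetic stress.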
Luc counter = Counterscreen for Luciferase (Kinase-Glo TM) Inhibition; hit rate 0.28% among 200,000; Kinase-Glo luciferase, ATP luminescence, 8 min; Potency, µM (highest dose often 38.3 µM), inactives show top-dose activity change, negative = inhibition, most hits filed as inhibitors; Luciferin 4-monooxygenase (Photuris pensylvanica), Q27757; further: on the % scale 0 is the no-effect control and ±100 the full control effect; nearly all actives have a fitted effect of over 60% in size
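Inhibition of Kinase-Glo luciferase light generation was assessed at 10 uM ATP in pH 7.2 imidazole buffer, with luminescence measured after eight minutes at ambient temperature.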
FLuc counter = qHTS profiling assay for firefly luciferase inhibitor/activator using purifed enzyme and Km concentrations of substrates (counterscreen for miR-21 project); purified FLuc, Km substrates, luminescence inhibition; Potency, µM (series often up to 57.5 µM), inactives show top-dose activity change, negative = inhibition, actives largely listed as inhibitors; hit rate 6.9% among 360,000;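 further: plate controls were vehicle for no effect and reference inhibitor for full effect; nearly all actives have a fitted effect of over 55% in size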
Target sequence (P08659 whole entry, looked up): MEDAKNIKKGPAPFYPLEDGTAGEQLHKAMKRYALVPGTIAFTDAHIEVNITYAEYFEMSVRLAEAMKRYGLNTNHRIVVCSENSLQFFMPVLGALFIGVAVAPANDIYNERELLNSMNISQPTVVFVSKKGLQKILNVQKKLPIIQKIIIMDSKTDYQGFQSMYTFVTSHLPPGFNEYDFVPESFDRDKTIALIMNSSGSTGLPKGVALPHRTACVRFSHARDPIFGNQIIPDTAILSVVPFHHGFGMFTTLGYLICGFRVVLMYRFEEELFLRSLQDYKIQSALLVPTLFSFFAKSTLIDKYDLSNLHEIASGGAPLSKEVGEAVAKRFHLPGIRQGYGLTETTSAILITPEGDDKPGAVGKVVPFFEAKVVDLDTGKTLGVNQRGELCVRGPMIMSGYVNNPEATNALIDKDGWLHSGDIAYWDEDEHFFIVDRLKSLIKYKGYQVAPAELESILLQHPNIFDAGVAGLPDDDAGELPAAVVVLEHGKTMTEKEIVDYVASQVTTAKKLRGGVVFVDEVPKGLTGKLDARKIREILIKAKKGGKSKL
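Purified P. pyralis luciferase, 10 nM final, with Km-level 10 uM D-luciferin and 10 uM ATP in 50 mM Tris acetate pH 7.5, 10 mM Mg acetate, 0.01% Tween-20, 0.05% BSA; 6-point qHTS titration about 60 µM downward; luminescence read.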
Numbers without * were called inactive; u = inconclusive; x = not tested or not shown; [ ] = another dose, or the depositor's remark. The call rests on the fitted dose curve; in most records, active means well fitted curve in the direction sought with a large enough effect; inconclusive means small, poorly fitted or top-dose-only effect, or another doubt; inactive means no such curve, though single readings can be large; an effect the other way counts as inactive or inconclusive. Potency means the concentration at half of the fitted maximal effect.

SMILES	SMN2 splice up	NPC1 prom act	Rab9 prom act	ELG1 genotoxic	Luc counter	FLuc counter
CCc1cc2c(cc3c(=O)n(CC(=O)NC(C)C)nc(CC)n32)s1	2.2%	x	x	x	x	-2.9%
CCCCC(=O)Nc1ccc(NC(=S)NC(=O)CC(C)C)cc1OC	u	-4.3%	3.9%	0.0%	9.8%	13.6%
COC(=O)Cc1nc(NC(=O)c2cccs2)sc1C	x	u	u	14.9%	x	16.9µM*
CCCn1nnc(NC(=O)c2ccc(-c3cccc(Cl)c3)o2)n1	6.6%	29.2%	u	11.3%	-4.2%	16.9µM*
CCc1ccc(CNC(=O)c2cnc3sc(N(CC)CC)nn3c2=O)cc1	x	x	x	x	x	-15.0%
Cc1c(NC(=O)c2cc(-c3cccc(O)c3)on2)c(=O)n(-c2ccccc2)n1C	2.4%	x	x	x	x	-10.9%
Cc1ccc(-c2csc(N)n2)s1	2.7%	u	8.0%	u	-8.7%	15.1µM*
O=C(NCc1ccc(Cl)cc1)c1cc(-c2ccco2)on1	x	1.2%	12.9%	5.0%	x	-1.8%
O=C(/C=C/c1ccc(F)cc1)N1CCc2ccccc2C1	x	u	2.51µM*	16.8%	x	10.7µM*
COc1ccccc1C1NC(=O)c2n[nH]c(-c3cccs3)c21 (stereo unspecified)	-3.6%	x	x	x	x	-13.0%
O=S(=O)(c1ccc(F)cc1)N1CCN(c2nc(-c3ccc(F)cc3)cs2)CC1	-34.1%	-0.2%	-3.4%	-5.8%	-0.2%	-2.8%
COc1cc(OC)c(NC(=O)C(CC(C)C)N2Cc3ccccc3C2=O)cc1Cl (stereo unspecified)	x	x	x	x	x	-6.2%
CCOc1cc(/C=C2\C(=O)ON=C2c2ccccc2)cc(Br)c1O	x	-11.7%	-7.5%	u	x	9.53µM*
COc1cccc(-c2c(C#N)c(SC)nc3cc(C)nn23)c1	x	-2.4%	-2.1%	2.6%	x	-1.0%
O=C(/C=C/c1ccc2c(c1)OCO2)Nc1nc(-c2ccc(F)cc2F)cs1	-82.4%	-7.0%	-12.3%	7.9%	1.2%	1.1%
Cc1nc2nc(-c3ccco3)nn2c(C)c1Cl	35.5µM*	9.5%	-0.4%	-1.2%	-4.9%	-19.3%
c1cc[n+](CCC[n+]2ccccc2)cc1	x	-1.1%	5.3%	1.7%	x	2.3%
NNC(=O)COc1ccc(F)cc1	-4.9%[1.84 µM]	-8.0%	-1.7%	-0.7%	-3.8%	5.1%
CCC(=O)Nc1nc2cc(OC)ccc2s1	u	2.24µM*	1.41µM*	u	4.0%	12µM*
Cc1ccc(O)c(N=Cc2cc(Cc3ccccc3)cc([N+](=O)[O-])c2O)c1	0.7%	-4.4%	-2.0%	-6.6%	-1.5%	u
c1ccc(COc2ccc(OCCOCCn3cncn3)cc2)cc1	8.91µM*	1.41µM*	1.26µM*	5.17µM*	-2.8%	8.49µM*
Cc1nc(NC(=O)CCc2ccccc2)sc1C	x	27.2%	25.5%	u	x	16.9µM*
COc1cccc(COc2cc3ccccc3nc2C)c1	-14.1%	-10.3%	-27.8%	-0.4%	-3.3%	19µM*
COc1ccc(Nc2nc3ccccc3n3cnnc23)cc1	u	-4.0%	-3.1%	4.7%	17.2%	-12.7%
CC(C)OC(=O)c1ccc(NC(=O)c2ccco2)cc1	x	2.51µM*	3.16µM*	2.82µM*	-4.3%	13.5µM*
OC1CCN(c2c3c(nc4cc(-c5ccc(F)cc5)nn24)CCC3)CC1	-6.7%	13.9%	2.5%	-10.3%	-0.5%	u
CCOC(=O)c1cccc(NC(=O)N2Cc3ccccc3Oc3ncccc32)c1	-11.5%	x	x	x	x	3.0%
O=C(COC(=O)/C=C/c1ccc2c(c1)OCO2)Nc1ccccc1	-0.1%	-9.6%	4.0%	5.9%	-7.1%	21.3µM*
